About 83,000 compounds went through this panel and 20% of them were active in at least one assay; those are over-represented in the sample as a whole.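 Plates (96-well) were seeded with cells, treated with compound at one concentration, and incubated for 48 hours before percent growth was determined.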 Unmarked numbers belong to inactive results. Active and inactive are the calls of the source.
Test system: MDA-MB-435 melanoma
Assay: NCI-60 one-dose screen, 48 h (100 = growth as untreated, 0 = no growth, -100 = all killed)
Conditions: 10 µM unless noted
Description: Growth inhibition of the MDA-MB-435 human Melanoma tumor cell line is measured as a screen for anti-cancer activity. Cells are grown in 96 well plates and exposed to the test compound for 48 hours. Compounds are tested at a single concentration, which is 10^-5 M for most compounds. The reported endpoint is percent growth (GI% or GIPRCNT), where numbers from 0 - 100% represent growth inhibition, and numbers from -100% - 0 represent cell death. For example, a value of 40 represents 60% growth inhibition. A value of 0 means no net growth occurred over the course of the experiment. A value of -40 indicates 40% of cells at the beginning of the experiment died by the end of the experiment. A value of -100 means all cells are dead at the end of the experiment.
NCI-60 Human Tumor Cell Lines Screen was performed using the standard one-dose NCI protocol, which is described in more detail at https://dtp.cancer.gov/discovery_development/nci-60/default.htm.
Compounds with GIPRCNT values below 10 were considered active. Activity score was based on GIPRCNT using the following formula: […]
Score is 0 for GIPRCNT values of 100 or above, 50 for GIPRCNT values of 0, and 100 for GIPRCNT values of -100.

Which growth does the source give for `COc1ccc(C2=N[C@@H](Cc3ccccc3)C(=O)Nc3ccsc32)cc1` here?
Its growth is -15.7% (active).

For `CC(=O)O[C@H](C[C@H](C(C)C)N(C)C(=O)[C@@H](NC(=O)[C@H]1CCCN1C)C(C)C)c1nc(C(=O)N[C@@H](Cc2ccccc2)C[C@H](C)C(=O)O)c(C)s1`, which growth is on record?
The growth was -5.47% (active).

Which growth does the source give for `COc1ccc(/C=C\c2cc(OC)c(OC)c(OC)c2)cc1NS(=O)(=O)c1ccc(Cl)cc1` here?
The growth was 3.63% (active).

`O=C1CNC(c2ccccc2)c2cc(Cl)ccc2N1` (stereo not given) was tested. Which growth did it give?
Its growth is 108%.

`CN1C(=O)C(=Cc2cn(CCCCCCn3c4ccccc4c(=O)c4ccccc43)c3ccccc23)C(=O)N(C)C1=O` was tested. Which growth did it give?
The growth was 107%.

`COc1ccc2c(c1)c(-c1nc(-c3cn(C)c4ncccc34)cs1)cn2CCN1CCOCC1` was tested. Which growth did it give?
Its growth is 72.9%.

`CC(C)[C@@H]1NC(=O)[C@]2(C)CSC(=N2)c2csc(n2)CNC(=O)C[C@@H](/C=C/CCS)OC1=O` was tested. Which growth did it give?
Its growth is 5.9% (active).

With `CC(C)(N)Cc1ccccc1` as the compound, how does the growth read?
Its growth is 107%.

Which growth does the source give for `O=NNc1ccccn1` here?
Its growth is 111%.

For `Brc1ccc2c(c1)c(-c1nc(-c3c[nH]c4ncccc34)cs1)cn2CCN1CCCCC1`, which growth is on record?
The growth was 76.9%.

How did the growth turn out when `C[n+]1c(/C=C/c2ccc(N(CCCl)CCCl)cc2)sc2ccccc21` was run?
The growth was 76.1%.

For `C[C@]12CC[C@H]3[C@@H](CC[C@]4(O)C[C@@H](O[C@@H]5O[C@H](CO)[C@@H](O[C@@H]6OC[C@@H](O)[C@H](O)[C@H]6O)[C@H](O)[C@H]5O)CC[C@]34C=O)[C@@]1(O)CC[C@@H]2C1=CC(=O)OC1`, which growth is on record?
Its growth is 16.9%.

How did the growth turn out when `CCn1c2ccccc2c2cc(C(=O)c3cccc4c3CCCN4)ccc21` was run?
Its growth is 97.6%.

How did the growth turn out when `O=C1C2C(C(=O)[N]1[Hg][c]1ccccc1)C1(Cl)C(Cl)=C(Cl)C2(Cl)C1(Cl)Cl` (stereo not given) was run?
Its growth is -78% (active).

For `COC(=O)[C@@H](C)C[C@H](Cc1ccccc1)NC(=O)c1csc([C@@H](C[C@H](C(C)C)N(C)C(=O)[C@H](C)NC(=O)[C@H]2CCCN2C)OC(C)=O)n1`, which growth is on record?
Its growth is -27.1% (active).

How did the growth turn out when `O=Cc1cn(Cc2ccc(Cl)cc2)c2ccccc12` was run?
The growth was 104%.

For `CC(C)CCC(=O)O[C@H]1CC[C@H]2[C@@H]3CCC4=CC(=O)CC[C@]4(C)[C@H]3CC[C@]12C`, which growth is on record?
Its growth is 96.6%.

How did the growth turn out when `COc1ccc(N(CC(=O)NCCC[Te]c2ccccc2)C(=O)CNC(=O)OC(C)(C)C)cc1` was run?
The growth was 59.4%.

How did the growth turn out when `CCOC(=O)[C@@H](C)C[C@H](Cc1ccccc1)NC(=O)c1csc([C@@H](C[C@H](C(C)C)N(C)C(=O)[C@H](CCC(C)C)NC(=O)[C@H]2CCCCN2C)OC(C)=O)n1` was run?
The growth was -1.75% (active).

Which growth does the source give for `C#Cc1ccc2c(c1)C(c1ccccc1F)=NCC(=O)N2C` here?
The growth was 10.2%.

With `CCC1CC(O)c2c(O)c3c(c(O)c2C1O)C(=O)c1cccc(O)c1C3=O` (stereo not given) (tested in a mixture with another compound) as the compound, how does the growth read?
Its growth is -90.3% (active).

Which growth does the source give for `CC(C)COC(C[N+](=O)[O-])C(Cl)(Cl)Cl` (stereo not given) here?
The growth was 111%.

For `Clc1ccc(CSC(Cn2ccnc2)c2ccc(Cl)cc2Cl)cc1` (stereo not given), which growth is on record?
Its growth is 31.4%.

Which growth does the source give for `NC(=O)CNc1ccc([As]=[As]c2ccc(NCC(N)=O)cc2)cc1` (stereo not given) here?
Its growth is 61.7%.

How did the growth turn out when `O=C1C2C(C(=O)[N]1[Hg][c]1cccs1)C1(Cl)C(Cl)=C(Cl)C2(Cl)C1(Cl)Cl` (stereo not given) was run?
The growth was 7.41% (active).

With `CCOC(=O)c1c(C)n(Cc2ccccc2)c2cc(CN(C)C)c(O)cc12` as the compound, how does the growth read?
The growth was 80.3%.

For `COc1cccc(/C=C/[N+](=O)[O-])c1`, which growth is on record?
Its growth is -25.3% (active).

For `Cc1ccc(S(=O)(=O)F)cc1C(=O)O`, which growth is on record?
The growth was 86.9%.

With `Fc1ccc(N2COOC3(OOC2)C2CC4CC(C2)CC3C4)cc1` as the compound, how does the growth read?
Its growth is 94.4%.

How did the growth turn out when `O=C(CCCCCCC(=O)Nc1ccc(N(CCCl)CCCl)cc1)NO` was run?
The growth was 45.1%.

Which growth does the source give for `O=C1CN=C(c2ccc(Cl)cc2)c2sccc2N1` here?
Its growth is 109%.

Which growth does the source give for `CCN(CCO)C(Cc1ccccc1)c1ccccc1` (stereo not given) here?
The growth was 94.4%.

With `CCCCCCCCOC(=O)CCN1CC1` as the compound, how does the growth read?
The growth was 105%.

Which growth does the source give for `CN1CCCCC1C(C)(O)c1ccccc1` (stereo not given) here?
The growth was 99.2%.

`O=C([O][Hg][c]1ccccc1)c1ccccc1` was tested. Which growth did it give?
Its growth is -86.6% (active).

How did the growth turn out when `C=C(C)[C@@]12OC3(/C=C/C=C/CCCCC)O[C@@H]1[C@@H]1[C@@H]4O[C@]4(CO)[C@@H](O)[C@]4(O)C(=O)C(C)=C[C@H]4[C@@]1(O3)[C@H](C)[C@H]2OC(=O)c1ccccc1` was run?
The growth was 40.5%.

`C=CCc1cc2c(cc1OCC)OCO2` was tested. Which growth did it give?
Its growth is 109%.

For `Fc1ccc2c(c1)c(-c1nc(-c3c[nH]c4ncccc34)cs1)cn2CCN1CCOCC1`, which growth is on record?
Its growth is 21.5%.

For `[Cl][Hg][c]1cc[c]([Hg][Cl])o1`, which growth is on record?
Its growth is 55.1%.

How did the growth turn out when `Oc1c(O)c(Cl)c(Cl)c(Cl)c1Cl` was run?
The growth was 30.8%.

Reference: PubChem BioAssay (NCI)
